Measurements from PubChem BioAssay (NCATS).
Records with an inconclusive call do not appear. Activity calls are given as the source filed them. Calls follow the shape of the dose curve; as a rule, active = well fitted cell-killing curve with a large enough effect; inconclusive = small, poorly fitted or top-dose-only effect, or effect the other way; inactive = flat fitted curve, though single readings scatter.

tested on: CAOV3; test: Primary qHTS to identify gynecologic anti-cancer compounds using libraries of approved drugs and bioactive compounds (AID 1345084); conditions: Gynecologic cancer cell panel viability, ATPlite luminescence, 48 h; series mostly up to 57.5 µM; activity change, negative = cytotoxicity: at the top concentration; also: nearly all actives have a fitted effect of over 55% in size
Text: National Center for Advancing Translational Sciences [NCATS] Assay Overview: Chemotherapeutic drug responses vary from cancer to cancer and from patient to patient. These variations could be caused by a number of factors including patient genomic background, tumor mutations, tumor heterogeneity, and aspects of drug treatment. Chemotherapeutic drug resistance is also a common issue and can lead to ineffective treatment and patient death. Here we have profiled the cell killing effects of thousands of compounds to characterize the responses in three gynecological cancers, identify cancer-selective compounds, and understand the diversity of responses to these compounds from pan-cancer suppressors to single cell line selective compounds. In this assay, we screened a 7,914 compound drug library that included approved drug and bioactive compounds in six ovarian, three cervical, and […] placental cancer cell lines using the ATPlite assay for cell viability. […] The cervical cancer cell lines included HeLa, Ca Ski, and C-33 A. The placental cancer cell lines included JEG-3. HEK 293T cells were used as the control cell line to determine the selectivity index. ATPlite is a luminescence based assay reliant on the conversion of a luciferase substrate to light in the presence of ATP. As a cytotoxic compound will suppress growth and decrease the number of cells, the concentration of ATP will decrease, and less light signal will be detected in the well.
Assay Protocol Summary: 1,000 cells in 4 uL of media were dispensed into white, solid bottom 1536-well plates using a Multidrop Combi (Thermo Scientific). The Assay plates were incubated for 16 hours at 37 C with 5% CO2 in assay plates, followed by the addition of 23 nL of DMSO or drug dissolved in DMSO. Each compound was assayed in five concentrations (0.092, 0.46, 2.3, 11.5, and 57.5 uM), using the automated Wako 1536 Pin Tool workstation and incubated at 37 C with 5% CO2 48 hours. 4 uL of ATPlite, the ATP monitoring reagent, was then added to the each well of the assay plates using the Multidrop Combi reagent dispenser followed by incubation for 15 minutes at room temperature. The resulting luminescence was measured using the ViewLux plate reader.
% is scaled to controls: 0 for no effect and ±100 for the full control effect; potency is read from the fitted curve at half-maximal effect.

Compound	activity change, negative = cytotoxicity	Potency
CC1CC(O)/C=C/C(O)/C=C\C(=O)O1 (stereo not given)	8.77% (inactive)	
CC1(C)C2CC[C@]3(C)C(C(=O)C=C4[C@H]5C[C@@](C)(C(=O)O)CC[C@]5(C)CC[C@]43C)[C@@]2(C)CC[C@@H]1O (stereo not given in full)	-2.55% [at 25.3 µM] (inactive)	
CC12CC(O)C(O)C=C1c1cc(O)cc(O)c1C(=O)O2 (stereo not given)	0.308% (inactive)	
C[C@@H]1O[C@@H](O[C@H]2[C@H](O)[C@@H](O[C@@H]3O[C@H](CO)[C@H](O)[C@H](O)[C@H]3O)[C@H](O[C@H]3CC[C@@]4(C)C(CC[C@]5(C)C4CC=C4[C@@H]6CC(C)(C)CC[C@]6(C(=O)O[C@@H]6O[C@H](CO)[C@@H](O)[C@H](O)[C@H]6O)CC[C@]45C)C3(C)C)O[C@@H]2C(=O)O)[C@H](O)[C@H](O)[C@H]1O (stereo not given in full)	-1.94% [at 11.6 µM] (inactive)	
CN1CCN(C(=O)c2cc3cc(Cl)ccc3[nH]2)CC1	5.15% (inactive)	
COc1cc(C(CO)CO[C@@H]2O[C@H](CO)[C@@H](O)[C@H](O)[C@H]2O)ccc1O (stereo not given in full)	-11.4% [at 38.5 µM] (inactive)	
CC(C)=CCc1cc(O[C@@H]2O[C@H](CO[C@@H]3OC[C@](O)(CO)[C@H]3O)[C@@H](O)[C@H](O)[C@H]2O)ccc1O	4.2% [at 25.3 µM] (inactive)	
CC1C2=CC(=O)OC2(O)CC2C1CCC1C(C)(C)CCC(O)C21C (stereo not given)	-7.72% [at 38.5 µM] (inactive)	
CC(=O)OCC1OC(O[C@H]2CC[C@@]3(C)C(CC[C@]4(C)C3CC=C3[C@@H]5CC(C)(C)CC[C@]5(C(=O)O)CC[C@]34C)[C@]2(C)CO)C(O)C(O)C1OC1OC(C)C(O)C(OC2OCC(O)C(O)C2O)C1O (stereo not given in full)	3.79% [at 11.6 µM] (inactive)	
Cc1ccccc1NC(=O)Nc1ccc(CN2C(=O)N([C@@H](CC(C)C)C(=O)N[C@@H](CC(=O)O)c3ccccc3)C(=O)C2(C)C)cc1	17% (inactive)	
CC/C=C/C=C/C1(C)OC(CC(CO)OC)=CC1=O (stereo not given)	17.2% (inactive)	
COc1ccc(C2OCC3C(c4cc(OC)c5c(c4)OCO5)OCC23)cc1OC (stereo not given)	14.4% [at 25.3 µM] (inactive)	
C=C1CCC2(C(=O)OC3OC(CO)C(O)C(O)C3O)CCC3(C)C(=CCC4C5(C)CCC(OC6OC(CO)C(OC7OC(C)C(O)C(O)C7O)C(OC7OCC(O)C(O)C7O)C6O)C(C)(C)C5CCC43C)C2C1 (stereo not given)	1.68% [at 11.6 µM] (inactive)	
C[C@@H]1O[C@@H](OC(=O)Cc2ccccc2)[C@H](O)[C@H](O)[C@H]1O	13.6% (inactive)	
CC(=O)O[C@H]1C[C@@H](O)C(C)(C)C2C[C@@H](OC(C)=O)[C@@]3(C)C4=CCC(C(CO)CC(O)C5OC5(C)C)[C@]4(C)CCC3[C@]21C (stereo not given in full)	-2.79% [at 25.3 µM] (inactive)	
COc1ccc(-c2ccn(CC[C@](C)(C(=O)NO)S(C)(=O)=O)c(=O)c2)c(F)c1		22.4 µM (active)
OC[C@@]1(O)CO[C@H](OC[C@H]2O[C@@H](OC(CCCCc3ccc(O)cc3)CCc3ccc(O)cc3)[C@H](O)[C@@H](O)[C@@H]2O)[C@@H]1O (stereo not given in full)	34.7% [at 25.3 µM] (inactive)	
CC(=O)O[C@@H](C[C@@H]1C=C(C)C(=O)O1)[C@H](C)[C@H]1CCC2[C@@]3(C)CC[C@H](O[C@@H]4O[C@H](CO)[C@@H](O)[C@H](O)[C@H]4O[C@@H]4O[C@@H](C)[C@H](O)[C@@H](O)[C@H]4O)C(C)(C)C3CC[C@@]2(C)[C@@]12COC(=O)C2 (stereo not given in full)	4.91% [at 11.6 µM] (inactive)	
COc1cc(C2Oc3c(OC)cc(/C=C/C(=O)OC4CC(O)(C(=O)O)CC(O)C4O)cc3C2CO)ccc1O (stereo not given)	-5.74% [at 25.3 µM] (inactive)	
C[C@H]1CC(=O)C2=C(C1)C(O)C(O)[C@@]1(O)[C@H]2C(=O)c2cccc(O)c2[C@@H]1O (stereo not given in full)	13% [at 38.5 µM] (inactive)	

Compound	activity change, negative = cytotoxicity	Potency
CC(=C\C(C)O)/C=C(\C)C(=O)CC1CC(CC(N)=O)CC(=O)O1 (stereo not given)	19.1% [at 38.5 µM] (inactive)	
CC1=C[C@H]2[C@@H](CC1=O)[C@H](C)C[C@H](O)[C@H]2C(C)C	-7.07% (inactive)	
CCN(CCN(C)C)C(=O)CNCc1cc(C(N)=O)ccn1	17.4% (inactive)	
COc1cnc(-n2cnc(C)n2)c2[nH]cc(C(=O)C(=O)N3CCN(C(=O)c4ccccc4)CC3)c12	26.3% (inactive)	
O=C(N[C@@H]1CC[C@@H](c2cccc(F)c2F)CN(CC(F)(F)F)C1=O)N1CCC(n2c(=O)[nH]c3ncccc32)CC1	-2.14% (inactive)	
CCCCS(=O)(=O)NC(Cc1ccc(OCCCCC2CCNCC2)cc1)C(=O)O (stereo not given)	9.61% (inactive)	
C=C(C(=O)O)[C@@H]1CC[C@@]2(C)CCC[C@@](C)(O)[C@@H]2C1	6.24% (inactive)	
O=S(=O)(O)c1ccc(Nc2ncnc3c2ncn3[C@@H]2O[C@H](CO)[C@@H](O)[C@H]2O)cc1	4.41% (inactive)	
CCc1cccc2c3c([nH]c12)[C@@](CC)(CC(=O)O)OCC3	4.15% (inactive)	
O=C(O[C@@H]1O[C@H](CO)[C@@H](O)[C@H](O)[C@H]1O)c1ccccc1	9.29% (inactive)	
COC(=O)C1=CO[C@@H](O[C@@H]2O[C@H](CO)[C@@H](O)[C@H](O)[C@H]2O)[C@H]2[C@@H]1C=C[C@]21C=C([C@H](C)OC(=O)/C=C/c2ccc(O[C@@H]3O[C@H](CO)[C@@H](O)[C@H](O)[C@H]3O)cc2)C(=O)O1	19.8% [at 25.3 µM] (inactive)	
Cc1cc(OCCN2CCOCC2)nn1-c1ccc2ccccc2c1	18.1% (inactive)	
COc1ccc(S(=O)(=O)Nc2nc(-c3cccc([N+](=O)[O-])c3)cs2)cc1OC	2.37% (inactive)	
C=C1CCc2occ(C)c2[C@H]2[C@H]1[C@@]13O[C@@]1(C[C@@H](C)[C@H]3OC(C)=O)[C@H]1O[C@@]21C	3.89% [at 38.5 µM] (inactive)	
C=C(CCO[C@@H]1O[C@H](CO)[C@@H](O)[C@H](O)[C@H]1O)C(=O)O	9.66% (inactive)	
N[C@@H](CCNCc1ccc(Cl)cc1)C(=O)N1CCCCC1	19.4% (inactive)	
CC1(C)CC[C@]2(C(=O)O[C@@H]3O[C@H](CO)[C@@H](O)[C@H](O)[C@H]3O)CC[C@]3(C)C(=CCC4[C@@]5(C)CC[C@H](O[C@@H]6O[C@H](C(=O)O)[C@@H](O[C@@H]7O[C@H](CO)[C@@H](O)[C@H](O)[C@H]7O)[C@H](O)[C@H]6O[C@@H]6O[C@H](CO)[C@@H](O)[C@H](O)[C@H]6O)C(C)(C)C5CC[C@]43C)C2C1 (stereo not given in full)	5.45% [at 11.6 µM] (inactive)	
CC(=O)c1c(C)cccc1O[C@@H]1O[C@H](CO)[C@@H](O)[C@H](O)[C@H]1O	12% [at 38.5 µM] (inactive)	
C/C(=C\CO)CC/C=C(\C)C(=O)O[C@@H]1O[C@H](CO)[C@@H](O)[C@H](O)[C@H]1O	-1.23% [at 38.5 µM] (inactive)	
N#Cc1cc(-c2n[nH]c(-c3ccncc3)n2)ccn1	1.35% (inactive)	
